Assay outcomes deposited in PubChem BioAssay by several laboratories.
Sampled rows, rich in hits. Any-hit rate of the full collection: about 1.3%.
PrPC TRFRET: inhibitors of human cell surface prion protein PrPC, primary screen, cell-based, TR-FRET. 370,000 compounds, 0.43% hits. TR-FRET read-out. AID 720596, 2013. inhibition, % at 13.8 µM; in the data active = inhibition above about 24%; note: 0% = median of the test wells and 100% = reference compound wells
3CLpro inhibitor: SARS-CoV 3CLpro protease inhibitors, primary screen, biochemical, quenched FRET; Replicase polyprotein 1ab (Severe acute respiratory syndrome coronavirus), P0C6X7; recombinant SARS-CoV 3CLpro, quenched FRET peptide cleavage; inhibition, % at 6 µM; 290,000 compounds, 0.14% hits; in the data active = inhibition above about 12%
CCHF vOTU inh-1: CCHFV vOTU protease inhibitors, primary screen, biochemical, Pep-AMC substrate, fluorescence. Crimean-Congo hemorrhagic fever virus L polyprotein viral ovarian tumor (vOTU) protease …. 370,000 compounds, 0.55% hits. inhibition, % at 11.5 µM. AID 651958, 2012; note: 0% = vehicle wells with enzyme and 100% = no enzyme wells
PrP 5UTR inh: inhibition of PrP 5' UTR reporter expression | cell-based PrP 5' UTR mRNA reporter, plate reader | inhibition, % (concentration not given with the values) | 340,000 compounds, 0.35% hits | AID 488862, 2010; in the data active = inhibition above about 52%; note: 0 = median of the neutral control wells
CCHF vOTU inh-2: CCHFV vOTU protease inhibitors, confirmation, biochemical, Pep-AMC substrate, fluorescence. shares compounds with CCHF vOTU inh-1. Recombinant CCHFV vOTU. inhibition, % at 11.5 µM. 1,900 compounds, 17% hits. AID 686976, 2013
Numbers without * were called inactive; ! = not active in a repeat. Cut-off read from the data, not from the text of the source, unless noted: active = inhibition above about 30%; inactive = the rest.

Results for CCCn1c(N)c(C(=O)CSc2nc3ccccc3s2)c(=O)[nH]c1=O ?
PrPC TRFRET: 4; 3CLpro inhibitor: -1; CCHF vOTU inh-1: -13; PrP 5UTR inh: -16

Results for CCOP(=O)(OCC)OCC ?
PrPC TRFRET: -3; CCHF vOTU inh-1: 3; PrP 5UTR inh: -7

Results for COc1ccccc1N(C(=O)CCl)c1cn(C(C)=O)c2ccccc12 ?
PrPC TRFRET: 0; 3CLpro inhibitor: 2; CCHF vOTU inh-1: -8; PrP 5UTR inh: -27

What do the screens show for `CCC(=O)N1CCC1(C)C(=O)Nc1ccc(OC(F)F)cc1` (stereo unspecified)?
PrPC TRFRET: 2; CCHF vOTU inh-1: 18

Results for Cc1ccc(S(=O)(=O)NC2=C(N3CCN(c4ccccc4F)CC3)C(=O)c3ccccc3C2=O)cc1 ?
PrPC TRFRET: -38; 3CLpro inhibitor: -3; CCHF vOTU inh-1: 53*!; PrP 5UTR inh: -32; CCHF vOTU inh-2: 26

Results for CCCn1c(SCC(=O)Nc2ccccc2Cl)n[nH]c1=O ?
PrPC TRFRET: 5; 3CLpro inhibitor: 1; CCHF vOTU inh-1: -5; PrP 5UTR inh: -11

What do the screens show for `CCOc1ccc(CNC(=S)N/N=C\c2ccc([N+](=O)[O-])cc2)cc1`?
PrPC TRFRET: -4; 3CLpro inhibitor: -3; CCHF vOTU inh-1: 10; PrP 5UTR inh: 29

How did O=C(Nc1ccc(-c2nc3ccccc3[nH]2)cc1)c1ccc2c(c1)OCO2 do in these assays?
PrPC TRFRET: 7; 3CLpro inhibitor: 2; CCHF vOTU inh-1: 36*; PrP 5UTR inh: -114; CCHF vOTU inh-2: -39

How did Nc1c(O)cccc1C(=O)O do in these assays?
PrPC TRFRET: -15; CCHF vOTU inh-1: 30*; PrP 5UTR inh: -10; CCHF vOTU inh-2: 1

Results for Cc1ccc(/C=[N+](\[O-])c2ccc(N(C)C)cc2)c2nsnc12 ?
PrPC TRFRET: -9; 3CLpro inhibitor: -1; CCHF vOTU inh-1: 56*; PrP 5UTR inh: -54; CCHF vOTU inh-2: -12

How did O=C(CCCN1C(=O)/C(=C/c2ccccc2)SC1=S)Nc1ccc(C(=O)O)c(O)c1 do in these assays?
PrPC TRFRET: -11; 3CLpro inhibitor: 5; CCHF vOTU inh-1: 30*; PrP 5UTR inh: -31; CCHF vOTU inh-2: 5

Results for COc1ccc(C(O)c2nc(-c3ccccc3C)cs2)cc1 (stereo unspecified) ?
PrPC TRFRET: 3; CCHF vOTU inh-1: 34*; CCHF vOTU inh-2: 4

Results for Cc1ccc(C(=O)Nc2ccccc2C(=O)NCc2cccnc2)cc1 ?
PrPC TRFRET: 9; 3CLpro inhibitor: 1; CCHF vOTU inh-1: -7; PrP 5UTR inh: -1

Results for OCCN(Cc1ccccc1)CC(O)COc1ccc(-c2ccccc2)cc1 (stereo unspecified) ?
PrPC TRFRET: 0; 3CLpro inhibitor: 5; CCHF vOTU inh-1: 30*; PrP 5UTR inh: -11; CCHF vOTU inh-2: -12

What do the screens show for `CCC(O)c1c(-c2ccccc2)nn(C)c1Cl` (stereo unspecified)?
PrPC TRFRET: -5; 3CLpro inhibitor: 2; CCHF vOTU inh-1: 31*; PrP 5UTR inh: -11; CCHF vOTU inh-2: -16

What do the screens show for `CC1=C(CC(=O)c2ccccc2)C(=O)c2ccccc2C1=O`?
PrPC TRFRET: -11; 3CLpro inhibitor: 2; CCHF vOTU inh-1: 40*; PrP 5UTR inh: -38; CCHF vOTU inh-2: 34*

Results for COc1cc(OC)c(C2=NOC(C(=O)Nc3c(C)nn(CC(=O)N4CCCC4)c3C)C2)cc1Cl (stereo unspecified) ?
PrPC TRFRET: -13; 3CLpro inhibitor: 2; CCHF vOTU inh-1: -9; PrP 5UTR inh: -22

Results for O=C(O)c1cc2nccc(-c3ccco3)n2n1 ?
PrPC TRFRET: -15; 3CLpro inhibitor: 2; CCHF vOTU inh-1: -20

How did CCCn1c(O)c(N=NC(=O)CNC(=O)Cc2ccc(OC)cc2)c2ccccc21 do in these assays?
PrPC TRFRET: -35; 3CLpro inhibitor: 4; CCHF vOTU inh-1: 32*; PrP 5UTR inh: -18; CCHF vOTU inh-2: -4

What do the screens show for `O=C(O)/C(=C/c1ccc(Cl)c([N+](=O)[O-])c1)c1ccc(S(=O)(=O)N2CCCCC2)s1`?
PrPC TRFRET: -17; CCHF vOTU inh-1: 33*; PrP 5UTR inh: -43; CCHF vOTU inh-2: -4

Results for COc1ccccc1/C=N/NC(=O)c1c(-c2ccccc2)noc1C ?
PrPC TRFRET: 9; 3CLpro inhibitor: 1; CCHF vOTU inh-1: 5; PrP 5UTR inh: -7

Results for Cc1ccc(NC2=C/C(=N\S(=O)(=O)c3cccs3)c3ccccc3C2=O)c(C)c1 ?
3CLpro inhibitor: 9; PrP 5UTR inh: -41

What do the screens show for `Cc1ccc(N2C(=O)[C@@H]3[C@H](C2=O)C2c4ccccc4C=CN2[C@@H]3C(=O)c2ccco2)c(C)c1` (stereo partly specified)?
PrPC TRFRET: 7; 3CLpro inhibitor: -3; CCHF vOTU inh-1: 95*; PrP 5UTR inh: -7; CCHF vOTU inh-2: 53*

Results for O=C(Nc1ccc2nc(-c3ccccc3)[nH]c2c1)c1ccco1 ?
PrPC TRFRET: -12; 3CLpro inhibitor: -2; CCHF vOTU inh-1: -3; PrP 5UTR inh: -61

How did COc1ccc(S(=O)(=O)NCC(c2cccnc2)N2CCN(c3ccccc3)CC2)cc1C (stereo unspecified) do in these assays?
PrPC TRFRET: 1; 3CLpro inhibitor: 3; CCHF vOTU inh-1: 8; PrP 5UTR inh: 4

How did COc1ccc(OC)c(N(CC(=O)Nc2ccccc2)S(=O)(=O)c2ccccc2)c1 do in these assays?
PrPC TRFRET: -2; 3CLpro inhibitor: 2; CCHF vOTU inh-1: 9; PrP 5UTR inh: -15

How did Cc1cccc(Oc2cc(NC(=O)Cn3cnc([N+](=O)[O-])n3)cc([N+](=O)[O-])c2)c1 do in these assays?
PrPC TRFRET: -15; 3CLpro inhibitor: 6; CCHF vOTU inh-1: 33*; PrP 5UTR inh: -11; CCHF vOTU inh-2: -3

Results for COc1ccc(NC(=O)COc2cc(C)cc(C)c2)cc1S(=O)(=O)N1CCCCC1 ?
PrPC TRFRET: 9; CCHF vOTU inh-1: 30*; PrP 5UTR inh: -26; CCHF vOTU inh-2: -16

How did CS(=O)(=O)Oc1ccc(Br)c2cccnc12 do in these assays?
PrPC TRFRET: 1; 3CLpro inhibitor: 1; CCHF vOTU inh-1: 10; PrP 5UTR inh: -28

What do the screens show for `COc1cc2nc(CN3CCN(S(=O)(=O)c4ccccc4)CC3)[nH]c(=O)c2cc1OC`?
PrPC TRFRET: 6; CCHF vOTU inh-1: -2; PrP 5UTR inh: -21

Results for COc1ccccc1/C=C1/C(=O)N(c2ccccc2)N=C1C ?
PrPC TRFRET: -2; 3CLpro inhibitor: 2; CCHF vOTU inh-1: 71*; PrP 5UTR inh: -11; CCHF vOTU inh-2: -10

How did COC(COC(N)=O)C1=C(N2CC2)C(=O)C(C)=C(N2CC2)C1=O (stereo unspecified) do in these assays?
PrPC TRFRET: -25; CCHF vOTU inh-1: 32*; PrP 5UTR inh: -29; CCHF vOTU inh-2: 13

What do the screens show for `CCOC(=O)C1=C(COC(=O)c2ccccc2OC(F)F)NC(=O)NC1C` (stereo unspecified)?
PrPC TRFRET: 6; CCHF vOTU inh-1: -7; PrP 5UTR inh: -9
